NTR1 ag: agonists of human NTR1, primary screen, imaging, U2OS cells, beta-arrestin-GFP, high content. Neurotensin receptor type 1 (Homo sapiens), P30989. NTR1-U2OS beta-arrestin-GFP spot imaging, agonist mode. activation, % at 20 µM. 0.17% of 330,000 active. AID 493036, 2011;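 active = activation at or above 40% of the spot to cytoplasm intensity ratio, with at least 20 cells analyzed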;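 also: 0% = DMSO without peptide and 100% = 100 nM NTR1 peptide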
Target sequence (P30989 whole entry, looked up): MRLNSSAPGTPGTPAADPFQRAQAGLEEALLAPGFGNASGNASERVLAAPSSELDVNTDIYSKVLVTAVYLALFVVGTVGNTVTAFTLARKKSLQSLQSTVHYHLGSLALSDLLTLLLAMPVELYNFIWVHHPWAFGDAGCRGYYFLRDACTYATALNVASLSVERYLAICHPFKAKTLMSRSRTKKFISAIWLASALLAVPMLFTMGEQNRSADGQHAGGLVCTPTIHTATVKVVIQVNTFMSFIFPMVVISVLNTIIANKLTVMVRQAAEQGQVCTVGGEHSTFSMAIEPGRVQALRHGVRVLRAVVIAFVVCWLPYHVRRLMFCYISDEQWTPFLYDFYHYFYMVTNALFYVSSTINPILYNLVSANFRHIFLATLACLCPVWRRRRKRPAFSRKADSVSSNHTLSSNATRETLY
TMEM16A inh: TMEM16A chloride channel inhibitors, primary screen, cell-based, HTS; Anoctamin-1 (Mus musculus), Q8BHY3; HEK293 TMEM16A/YFP iodide influx fluorescence, ionomycin; 1.2% of 310,000 active; normalized B-score (activity score, 25-100; higher = stronger inhibition) at 10 µM;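 active = ratio plate-corrected score three or more library SD toward inhibition, starting fluorescence score within five deviations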;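 also: score derived from kinetic fluorescence span divided by baseline fluorescence per well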
ANO1 activ: TMEM16A chloride channel activators or potentiators, primary screen, cell-based, HTS. AID 623877, 2012. HEK293 TMEM16A/YFP-H148Q/I152L, iodide quench fluorescence; active compounds read low. Anoctamin-1 (Mus musculus), Q8BHY3. 0.3% of 340,000 active. B-score at 10 µM;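 active = fluorescence-ratio B-score plate-corrected deviation score at least 3 library SD below zero, with starting fluorescence score within 5 deviations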;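 also: channel opened by trigger with iodide after compound preincubation; score built on the fluorescence ratio of max minus min over baseline; more negative score means more quench and so TMEM16A activation or potentiation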
MEKK2wt PB1 HTS: modulators of MEK5 binding to wildtype MEKK2, primary screen, biochemical, multiplex bead flow cytometry, Alexa488-MEK5; 1.1% of 290,000 active; Alexa488-MEK5 binding to MEKK2 WT; actives lie on both sides; binding response (% of control), % at 10 µM; Mitogen-activated protein kinase kinase kinase 2 (Homo sapiens), Q9Y2U5; in the data active = binding response below about 67% or above about 130%
MEKK2 mut-MEK5: MEK5 binding signal on mutant MEKK2 PB1, primary screen, biochemical, multiplex bead flow cytometry, Alexa488-MEK5. Alexa488-MEK5 binding to MEKK2 mutant. percent response, % at 10 µM. 0.35% of 290,000 active. AID 1530, 2009; in the data active = percent response above about 24%, passing the limit was not always enough
MEKK3 PB1 HTS: modulators of MEKK3-MEK5 PB1 binding, primary screen, biochemical, wildtype MEKK3, multiplex bead flow cytometry, Alexa488-MEK5 | Mitogen-activated protein kinase kinase kinase 3 (Homo sapiens), Q99759 | bead-based flow cytometry, Alexa488-MEK5 binding to MEKK3; actives lie on both sides; 0 = blocked by unlabeled MEK5, 100 = vehicle | binding response (% of control), % at 10 µM | 1.4% of 290,000 active | AID 1529, 2009;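 active = binding response more than 3 SD above or below the average of its plate-row segment, actives on both sides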;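 also: Alexa488 bead fluorescence after subtracting the streptavidin-only scavenger bead signal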
MEKK2wt confirm: modulators of MEK5 binding to wildtype MEKK2, confirmation, biochemical, single concentration, multiplex bead flow cytometry; shares compounds with MEKK3 PB1 HTS; Alexa488-MEK5 binding to MEKK2 WT; actives lie on both sides; binding response (% of control), % at 10 µM; 2.4% of 5,900 active; AID 1892, 2009; in the data active = binding response below about 16% or above about 210%; inactive = in between
MEKK2mut confirm: mutant MEKK2 PB1-MEK5 binding signal retest – biochemical, single concentration, multiplex bead flow cytometry, confirmation; shares compounds with MEKK3 PB1 HTS; Alexa488-MEK5 binding to MEKK2 mutant; percent response, % at 10 µM; 2% of 5,900 active; in the data active = percent response mostly above about 71%, no sharp cut-off; inactive = mostly below about 38%;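 also: higher means compound restores mutant binding toward wildtype level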
MEKK3-MEK5 inh: MEKK3 wild-type PB1 binding to MEK5, inhibitors, confirmation, biochemical, bead multiplex flow cytometry, single concentration, wildtype | 1.8% of 5,900 active | Alexa488-MEK5 binding to MEKK3; active compounds read low | binding response (% of control), % at 10 µM | shares compounds with MEKK3 PB1 HTS;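 active = binding response below 72% of control, or above a set upper limit, though filed actives all read lower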;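 also: 100% = DMSO only wells and 0% = binding blocked by excess unlabeled MEK5; lower values mean stronger disruption of MEK5 binding to MEKK3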
Numbers without * were called inactive; i = inactive; . = not tested or not shown; [ ] = dose if it differs, or a comment. This is a sample that favours compounds with a hit; in the whole collection about 3.4% have one here.

SMILES	NTR1 ag	TMEM16A inh	ANO1 activ	MEKK2wt PB1 HTS	MEKK2 mut-MEK5	MEKK3 PB1 HTS	MEKK2wt confirm	MEKK2mut confirm	MEKK3-MEK5 inh
Cc1cc(C)c(NC(=O)Cn2c([N+](=O)[O-])cnc2C)c(C)c1	2	i	i	107	3	101	.	.	.
Cc1ccccc1C(=O)NNC(=S)Nc1cccc(C(F)(F)F)c1	0	i	i	101	-1	116	.	.	.
O=C(CSc1ccc(-c2nc3ccccc3[nH]2)cn1)Nc1ccc2c(c1)OCCO2	0	i	i	104	0	102	.	.	.
O=C(Nc1ccc2c(c1)nc1n2CCN(Cc2ccccc2)C1)c1cccs1	1	i	i	3.0*[inhibitor]	1	100	100	-3	103
CCCS(=O)(=O)Nc1c(OC)ccc2c1c(C(=O)OCC)c(C)n2C	3	i	i	117	11	102	.	.	.
CN(C)S(=O)(=O)c1cccc(-c2nnc(SCC(=O)NCCCCCC(=O)O)n2-c2ccc(F)cc2)c1	0	i	i	.	.	.	.	.	.
CC(=O)Nc1nc(-c2ccc3c(c2)CC(C)N3C(=O)C2CC2)c(C)s1 (centres undefined)	-1	i	i	95	-6	99	.	.	.
Cc1ccc(C(=O)N2CCN(c3ccc(NC(=O)c4ccc5c(c4)OCCO5)cc3)CC2)cc1	4	i	i	102	10	105	.	.	.
CC(C)N(C(=O)CSc1nnc(Cc2ccc3c(c2)OCO3)n1C)C(C)C	0	i	i	96	-11	102	.	.	.
Cc1onc(-c2ccccc2Cl)c1C(=O)NCCN1Cc2ccccc2C1=O	0	i	i	2.0*[inhibitor]	-21	1.0*[inhibitor]	97	-6	98
COc1ccc(C(CCN2CCCC(C)C2)c2c(OC)cc(OC)c3c(-c4ccccc4)cc(=O)oc23)cc1 (centres undefined)	25	i	i	207*	41*	110	190	52	110
Cc1cc(-c2cc(N)n(-c3ccccc3)n2)c(C)n1C1CCCC1	-1	i	i	-5.0*[inhibitor]	-34	89	99	4	102
COc1cc(C)c(CN2CCC(n3nccc3NC(=O)C3CCOC3)CC2)cc1C (centres undefined)	0	i	i	105	10	101	.	.	.
O=C(Nc1ccc2nc3n(c(=O)c2c1)CCCC3)c1cccc([N+](=O)[O-])c1	2	i	i	112	2	139*	101	-5	99
CN(Cc1ccccc1)S(=O)(=O)c1ccc2[nH]c(=O)ccc2c1	-2	i	i	100	-2	100	.	.	.
CNC(=O)NC(=O)C(C)Oc1ccccc1F (centres undefined)	1	i	i	96	-8	105	.	.	.
COc1ccc(C(=O)O)cc1S(=O)(=O)NCc1ccccn1	-1	i	i	99	4	97	.	.	.
COc1ccc(OC)c(/C=C2\SC(=S)N(NS(=O)(=O)c3ccc(C)cc3)C2=O)c1	1	i	i	110	11	106	.	.	.
Cc1ccnc(NC(=O)c2cc(-c3ccc(Cl)s3)nc3ccccc23)c1	6	i	i	.	.	.	.	.	.
CCC(C)(C)n1nnnc1CN(Cc1cc2cc(OC)ccc2[nH]c1=O)C1CCCC1	1	i	i	88	-9	82*[inhibitor]	95	-2	98
Cc1cc(N)n(-c2ccccc2)n1	0	i	i	.	.	.	.	.	.
O=C(Nc1ccc(OC(F)F)c(Cl)c1)c1cccc(OC(F)F)c1	0	i	i	151*	27	106	113	6	107
CC(=O)c1cccc(-n2c(CCC(=O)O)ccc2-c2ccc(C)cc2)c1	-1	i	i	108	4	106	.	.	.
C#CC(=O)N(c1ccc(OC)c(OC)c1)C(C(=O)NC1CCCC1)c1cccs1 (centres undefined)	13	i	i	114	11	125*	104	-2	100
CC(C)(C)c1n[nH]c(=S)n(/N=C/c2cccs2)c1=O	3	i	i	109	0	147*	104	15	104
SMILES	NTR1 ag	TMEM16A inh	ANO1 activ	MEKK2wt PB1 HTS	MEKK2 mut-MEK5	MEKK3 PB1 HTS	MEKK2wt confirm	MEKK2mut confirm	MEKK3-MEK5 inh
COC(=O)c1ccccc1OCCCCN1CC(C)OC(C)C1 (centres undefined)	-1	i	i	102	1	152*	109	12	108
O=C(N/N=C/c1cc2ccccc2[nH]1)c1ccccc1Cl	2	i	i	104	5	113	.	.	.
COc1ccc(CN(C2CCCCC2C)S(=O)(=O)c2ccc(S(=O)(=O)N(C)C)cc2)cc1OC (centres undefined)	5	i	-29*	98	0	137*	99	8	104
CCCC[C@@H]1CNCCN1CC1(c2ccccc2)CC1	0	i	i	.	.	.	.	.	.
Cc1ccc2c(N)c(C(=O)N(c3ccccc3)c3ccccc3)sc2n1	8	i	i	88	-4	98	.	.	.
Cc1cccc(NC(=O)c2ccc(S(=O)(=O)C(F)F)cc2)c1C	0	i	i	103	-1	137*	109	0	104
CCOC(=O)C1CCN(S(=O)(=O)c2ccc(-n3cnnn3)c(C)c2)CC1	-1	i	i	86	-11	79*[inhibitor]	101	-3	102
COc1ccc(-c2nnc(SCc3nnc(-c4cccs4)o3)n2CC2CCCO2)cc1 (centres undefined)	-1	i	i	91	-2	49*[inhibitor]	106	5	102

Screens from PubChem BioAssay.
